From the supplement of paper PMC3724861
Many of the other results were omitted from the sample, so hits are more common in it than they were. How many sequences the whole screen found active is unknown. Values without a mark were called inactive.

System: T1, Caupolican (Caup) homeodomain DNA-binding domain
T1 sequence: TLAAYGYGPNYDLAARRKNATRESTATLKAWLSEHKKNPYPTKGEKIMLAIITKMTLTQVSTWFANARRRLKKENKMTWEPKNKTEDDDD
Experiment: PBM E-score (8-mer, recovered from the published 9-mer minima) (E-score (dimensionless, -0.5 to 0.5)); Drosophila protein; higher = stronger relative binding preference, active = 0.31 or more
Method in brief: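 Caup's homeodomain DNA-binding domain (residues 214-303) was made by in vitro transcription and translation and applied at 100 nM to custom-designed protein binding microarrays. Each value is an enrichment score that gives relative binding preference for a short DNA word, with higher meaning stronger. The 8-mer values were recovered from published 9-mer scores, each of which was the minimum of its two constituent 8-mer scores. A cutoff of 0.31 marks candidate sites.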

Row | Sequence | PBM E-score
1 | CACTTCCG | -0.121
2 | AATCGGTG | 0.0507
3 | ACATGCTA | 0.352 (active)
4 | GGAGTTAC | 0.0415
5 | ATATGTTC | 0.347 (active)
6 | CTATCAGA | -0.0505
7 | TACTGCAA | 0.125
8 | CAATGTTA | 0.269
9 | AGTGTACG | 0.152
10 | AGGAACAC | 0.193
11 | CTCTGTTA | 0.107
12 | CTATTCCA | 0.057
13 | TGAGTACA | 0.265
14 | GACAAGAA | 0.297
15 | GTATGTCA | 0.345 (active)
16 | CTGTAACA | 0.289
17 | ATTCATGC | 0.0406
18 | AACTAACT | -0.00416
19 | CACATCTC | -0.00827
20 | AGCGCAAG | -0.181
21 | CATCTAAG | -0.0746
22 | ATCATGAA | 0.0136

Row | Sequence | PBM E-score
23 | TACAAGGA | 0.352 (active)
24 | GTCAACAC | 0.175
25 | GTTAGGAA | 0.0363
26 | CTTATGTA | 0.345 (active)
27 | GAAAAAGA | -0.0311
28 | GTATGTAA | 0.369 (active)
29 | ACAAGTAC | 0.35 (active)
30 | AGTTGTTC | 0.261
31 | GCACATGC | -0.0345
32 | ATGACAAT | 0.274
33 | ACCATATG | 0.145
34 | GGGAGTAA | 0.0271
35 | AACCCCCG | -0.284
36 | AGATGATG | 0.0748
37 | ACATATCG | 0.238
38 | ATTGTGTA | 0.283
39 | TATGTTAA | 0.314 (active)
40 | CATGCTGG | 0.0451
41 | GACATGGC | 0.314 (active)
42 | CCAATCAA | 0.0187
43 | AAGTTACA | 0.261
44 | ATGTAAAT | 0.352 (active)

Row | Sequence | PBM E-score
45 | AGATCGGA | 0.0416
46 | CGTTAAGC | -0.0697
47 | CAACATAA | 0.295
48 | CCTGGCAA | -0.121
49 | ACCTCCGA | -0.0504
50 | GAACATGC | 0.354 (active)
51 | GCATTGGC | -0.14
52 | CTGGGCCA | -0.265
53 | ATAGACAG | 0.16
54 | ACTAGATG | 0.121
55 | AACACATG | 0.313 (active)
56 | CGTAGGTC | -0.0431
57 | GGTTGTGA | 0.0824
58 | AGTACACG | 0.376 (active)
59 | AGACGTGG | -0.0599
60 | GGACACAA | 0.204
61 | AAAGGCGT | -0.125
62 | ATGTCAAG | 0.309
63 | ATGGTACG | 0.0989
64 | CAATTACC | -0.00996
